Structures are written as SMILES. Values joined by “and” are separate entries in the source; they are usually repeats but may differ in a detail not shown here. Equal values may be shown once.

Holding throughout (conditions): Compound concentration 20.0 uM, Protein concentration 2.0 uM, Result type QC Liability
The target of assay [1] is Tyrosine-protein kinase ABL1 (Homo sapiens) (UniProt P00519).
For assay [2], the target named is Cyclin-dependent kinase 2 (Homo sapiens) (UniProt P24941).
Assay [3] addresses Casein kinase I isoform delta (Homo sapiens) (UniProt P48730).
Assay [4] concerns the target Glycogen synthase kinase-3 beta (Homo sapiens) (UniProt P49841).
The target of assay [5] is Mitogen-activated protein kinase 1 (Homo sapiens) (UniProt P28482).
Assay [6] deals with T1, Aurora kinase A (Homo sapiens) (UniProt O14965).
T1 sequence (whole entry): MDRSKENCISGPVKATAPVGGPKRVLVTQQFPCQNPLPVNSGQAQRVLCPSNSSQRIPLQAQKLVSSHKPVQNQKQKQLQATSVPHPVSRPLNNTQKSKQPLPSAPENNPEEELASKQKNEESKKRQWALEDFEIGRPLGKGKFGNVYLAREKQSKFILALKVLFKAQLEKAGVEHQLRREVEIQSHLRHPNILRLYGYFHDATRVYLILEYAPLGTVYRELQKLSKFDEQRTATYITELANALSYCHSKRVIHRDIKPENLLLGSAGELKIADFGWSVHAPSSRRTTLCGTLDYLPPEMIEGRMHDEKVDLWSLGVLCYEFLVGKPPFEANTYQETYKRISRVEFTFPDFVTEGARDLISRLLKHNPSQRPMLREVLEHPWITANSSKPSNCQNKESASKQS

Sequence of Mitogen-activated protein kinase 1 (Homo sapiens) (P28482 whole entry): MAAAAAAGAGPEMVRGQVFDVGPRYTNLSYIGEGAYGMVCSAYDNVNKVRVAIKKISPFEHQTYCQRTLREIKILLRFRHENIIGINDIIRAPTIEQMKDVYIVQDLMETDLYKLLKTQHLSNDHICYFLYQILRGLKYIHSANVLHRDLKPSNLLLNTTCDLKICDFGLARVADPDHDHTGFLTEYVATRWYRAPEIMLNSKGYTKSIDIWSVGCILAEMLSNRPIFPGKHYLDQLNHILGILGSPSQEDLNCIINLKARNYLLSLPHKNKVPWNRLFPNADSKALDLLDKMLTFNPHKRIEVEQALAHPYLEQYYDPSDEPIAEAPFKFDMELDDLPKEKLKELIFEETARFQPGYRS
Sequence of Glycogen synthase kinase-3 beta (Homo sapiens) (P49841 whole entry, looked up): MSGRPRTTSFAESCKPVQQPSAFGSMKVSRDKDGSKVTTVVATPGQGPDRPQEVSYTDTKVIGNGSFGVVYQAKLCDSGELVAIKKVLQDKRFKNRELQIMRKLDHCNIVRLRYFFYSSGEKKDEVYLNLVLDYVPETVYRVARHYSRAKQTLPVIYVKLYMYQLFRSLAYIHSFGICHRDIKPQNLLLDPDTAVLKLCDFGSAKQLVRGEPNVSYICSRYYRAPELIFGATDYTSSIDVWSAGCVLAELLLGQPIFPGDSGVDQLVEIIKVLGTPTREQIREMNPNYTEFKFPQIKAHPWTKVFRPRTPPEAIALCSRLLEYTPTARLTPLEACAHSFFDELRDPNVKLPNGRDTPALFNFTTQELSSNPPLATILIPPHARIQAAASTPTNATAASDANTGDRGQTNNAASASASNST
Sequence of Casein kinase I isoform delta (Homo sapiens) (P48730 whole entry, looked up, canonical isoform): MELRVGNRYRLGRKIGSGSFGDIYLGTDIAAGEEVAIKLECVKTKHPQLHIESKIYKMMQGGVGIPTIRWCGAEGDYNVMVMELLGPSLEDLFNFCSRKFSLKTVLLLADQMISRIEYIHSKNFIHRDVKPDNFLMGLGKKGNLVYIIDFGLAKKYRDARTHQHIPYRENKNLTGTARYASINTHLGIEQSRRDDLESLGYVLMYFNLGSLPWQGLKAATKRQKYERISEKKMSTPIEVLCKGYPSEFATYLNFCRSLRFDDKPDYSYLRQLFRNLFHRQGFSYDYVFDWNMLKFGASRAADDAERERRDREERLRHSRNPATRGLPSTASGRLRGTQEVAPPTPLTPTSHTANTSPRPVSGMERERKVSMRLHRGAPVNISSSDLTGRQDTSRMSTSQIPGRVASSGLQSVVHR
Sequence of Tyrosine-protein kinase ABL1 (Homo sapiens) (P00519 whole entry): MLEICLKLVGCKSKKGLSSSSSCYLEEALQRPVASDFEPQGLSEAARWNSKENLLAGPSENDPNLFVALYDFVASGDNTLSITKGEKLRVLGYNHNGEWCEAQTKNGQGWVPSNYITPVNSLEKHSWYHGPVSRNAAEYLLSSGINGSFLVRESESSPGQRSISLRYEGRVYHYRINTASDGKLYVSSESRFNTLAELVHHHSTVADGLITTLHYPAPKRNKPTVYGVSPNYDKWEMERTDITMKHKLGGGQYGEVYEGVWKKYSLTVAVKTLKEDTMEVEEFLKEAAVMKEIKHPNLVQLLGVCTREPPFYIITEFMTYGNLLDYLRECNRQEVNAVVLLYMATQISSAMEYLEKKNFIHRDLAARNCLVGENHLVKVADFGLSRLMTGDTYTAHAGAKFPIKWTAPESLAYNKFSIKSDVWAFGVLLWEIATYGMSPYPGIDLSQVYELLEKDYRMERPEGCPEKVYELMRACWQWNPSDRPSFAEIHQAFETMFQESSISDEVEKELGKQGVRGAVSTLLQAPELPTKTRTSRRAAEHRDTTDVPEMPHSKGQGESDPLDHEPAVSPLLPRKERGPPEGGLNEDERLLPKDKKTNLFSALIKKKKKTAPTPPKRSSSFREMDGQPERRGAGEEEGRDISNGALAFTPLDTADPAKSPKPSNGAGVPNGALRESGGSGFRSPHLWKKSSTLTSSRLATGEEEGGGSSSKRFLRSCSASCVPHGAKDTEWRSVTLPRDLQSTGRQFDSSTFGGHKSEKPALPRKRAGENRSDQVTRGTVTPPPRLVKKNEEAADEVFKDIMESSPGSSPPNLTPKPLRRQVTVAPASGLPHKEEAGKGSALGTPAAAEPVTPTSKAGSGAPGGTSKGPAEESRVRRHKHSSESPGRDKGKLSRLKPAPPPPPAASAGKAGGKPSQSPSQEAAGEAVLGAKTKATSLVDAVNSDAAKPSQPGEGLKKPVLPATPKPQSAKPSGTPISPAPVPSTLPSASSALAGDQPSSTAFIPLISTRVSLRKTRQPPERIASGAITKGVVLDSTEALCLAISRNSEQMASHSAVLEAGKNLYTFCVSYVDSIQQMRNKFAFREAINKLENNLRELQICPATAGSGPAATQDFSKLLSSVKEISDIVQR

`CN(C)C(=O)Cn1cc(-c2nc([C@@](C)(c3ccc(-c4cnc(N)nc4)cc3)C3CC3)no2)cn1`: the ΔTm – broadly, the shift of the melting midpoint relative to a reference – in assay [1] was 1.32 °C; in assay [2], 0.32 °C; in assay [3] it was 0.5 °C; in assay [4], -0.36 °C; in assay [5] it was 0.32 °C; in assay [6], 2.6 °C.

In the case of `CCNC1=N[C@@H]2[C@@H](O)[C@H](O)[C@@H](CO)O[C@@H]2S1`, the ΔTm in assay [1] was 0.07 °C; in assay [2] it was 0.73 °C; in assay [3] it was 0.01 °C; in assay [4] it was -0.6 °C; in assay [5], 0.28 °C; in assay [6] it was -0.73 °C.

For `O=C(O)CCCCN(CCc1cc(F)ccc1OCc1ccc(-c2ccc(C(F)(F)F)cc2)cc1)Cc1ccc(C(=O)O)cc1`, the ΔTm was 0.64 °C in assay [1]; -0.19 °C in assay [2]; 0.21 °C in assay [3]; -1.11 °C in assay [4]; -0.69 °C in assay [5]; 0.32 °C in assay [6].

With `CN(C)c1ncc2cc(-c3ccc(-c4ncccc4F)cc3Cl)c(=O)n(C[C@H]3OC[C@H](N)CO3)c2n1`, the ΔTm in assay [1] was -0.17 °C; in assay [2], 0.29 °C; in assay [3], 0.68 °C; in assay [4], -0.87 °C; in assay [5], -0.05 °C; in assay [6], -1.8 °C.

As for `Cc1cc(C)nc(Nc2ncc(C(=O)NCCc3c(C)[nH]c4ccccc34)cn2)c1`, the ΔTm in assay [1] is -0.23 °C; in assay [2], 0.75 °C; in assay [3] it was -0.55 °C; in assay [4], -2.26 °C; in assay [5], -0.02 °C; in assay [6], 0.27 °C.

In the case of `CC[C@H](CO)Nc1nc(Nc2cccc(-c3ccccn3)c2)c2ncn(C(C)C)c2n1`, the ΔTm is 7.62 °C in assay [1]; 4.37 °C in assay [2]; 4.48 °C in assay [3]; 1.93 °C in assay [4]; 2.21 °C in assay [5]; 4.01 °C in assay [6].

For `O=C(O)Cc1cc(I)c(Oc2ccc(O)c(I)c2)c(I)c1`, the ΔTm in assay [1] was -0.37 °C; in assay [2] it was 0.49 °C; in assay [3], 0.22 °C; in assay [4] it was -0.68 °C; in assay [5] it was -1.09 °C; in assay [6], 3.86 °C.

Regarding `COc1cc(C(=O)NCCOCCOCCOCC(=O)N[C@H](C(=O)N2C[C@H](O)C[C@H]2C(=O)NCc2ccc(-c3scnc3C)cc2)C(C)(C)C)ccc1Nc1ncc(C(F)(F)F)c(Oc2cccc3c2C(=O)CC3)n1`, the ΔTm was -0.62 °C in assay [1]; -0.81 °C in assay [2]; 0.41 °C in assay [3]; 0 °C in assay [4]; -8.23 °C in assay [5]; 1.75 °C in assay [6].

As for `CC(C)(C)OC(=O)CN1C(=O)c2c(OCC(=O)O)cccc2Oc2ccc(C(F)(F)F)cc21`, the ΔTm was 0.48 °C in assay [1]; 0.55 °C in assay [2]; 0.4 °C in assay [3]; 1.17 °C in assay [4]; 0.51 °C in assay [5]; -0.28 °C in assay [6].

On to `CC(=O)Nc1c(F)cc(C(=O)N[C@H]2CC[C@H](O)CC2)cc1O[C@@H](C)c1ccccc1`, for which the thermal shift (ΔTm) in assay [1] is 0.21 °C; in assay [2], 0.97 °C; in assay [3], -0.03 °C; in assay [4], -0.82 °C; in assay [5] it was 0.43 °C; in assay [6], -0.15 °C.

On to `O=C(Nc1ccc(C(O)(C(F)(F)F)C(F)(F)F)cc1)c1ccc(C(F)(F)F)cc1`, for which the ΔTm in assay [1] was 0.76 °C; in assay [2], 1.61 °C; in assay [3], 1.47 °C; in assay [4], -0.34 °C; in assay [5] it was 0.19 °C; in assay [6], 0 °C.

Take `Cc1cc(SCc2sc(-c3ccc(C(F)(F)F)cc3)nc2C)ccc1OCC(=O)O`: the ΔTm was 0 °C in assay [1]; 0.3 °C in assay [2]; 1.18 °C in assay [3]; -1.11 °C in assay [4]; 0.57 °C in assay [5]; -2.58 °C in assay [6].

Turning to `C[C@@H]1OCC2(CCN(c3cnc(Sc4ccnc(N)c4Cl)c(N)n3)CC2)[C@@H]1N`, the ΔTm in assay [1] was 0.58 °C; in assay [2], 0.91 °C; in assay [3], -0.25 °C; in assay [4] it was 0.28 °C; in assay [5], 0.06 °C; in assay [6] it was -0.32 °C.

Consider `Clc1ccccc1C(c1ccccc1)(c1ccccc1)n1ccnc1`, for which the ΔTm was -1.2 °C in assay [1]; -1.88 °C in assay [2]; -0.72 °C in assay [3]; -2.38 °C in assay [4]; -0.79 °C in assay [5]; -2.33 °C in assay [6].

As to `Cc1ncsc1-c1ccc(CNC(=O)[C@@H]2C[C@H](O)CN2C(=O)[C@@H](NC(=O)C2(F)CC2)C(C)(C)C)c(OCCOc2ccc(CN3CCN(c4cc(-c5ccccc5O)nnc4N)CC3)cc2)c1` (relative stereo), the ΔTm was found to be 0.51 °C in assay [1]; 2.76 °C in assay [2]; 6.03 °C in assay [3]; 0.29 °C in assay [4]; 0.5 °C in assay [5]; 3.42 °C in assay [6].

Take `COc1cc(-c2cc3ncccc3c(O[C@H](C)[C@H]3CNC(=O)C3)n2)cc(OC)c1OC`: the shift in melting temperature (ΔTm) in assay [1] was 3.69 °C and 3.1 °C; in assay [2] it was 0.94 °C; in assay [3], 3.55 °C and 2.97 °C; in assay [4], -0.33 °C and -0.99 °C; in assay [5] it was 1.84 °C and 1.51 °C; in assay [6], 9.58 °C and 8.08 °C.

Turning to `CN1CCCN(C(=O)c2cccc(-c3ccc(/C=C4/C(=O)Nc5ccc(Cl)cc54)o3)c2)CC1`, the ΔTm in assay [1] is 1.94 °C; in assay [2], 2.38 °C; in assay [3], 2.04 °C; in assay [4], 5.85 °C; in assay [5], -0.12 °C; in assay [6], 1.88 °C.

On to `Cn1nc(-c2ccc(C(N)=O)cc2)c2ccccc2c1=O`, for which the thermal shift (ΔTm) in assay [1] is 0.66 °C; in assay [2] it was 0.13 °C; in assay [3] it was 0.57 °C; in assay [4] it was -0.19 °C; in assay [5] it was 0.56 °C; in assay [6] it was 0.43 °C.

As to `CCC(F)(F)c1cc(N2CCC(S(C)(=O)=O)CC2)nc2sc(C(N)=O)c(N)c12`, the ΔTm in assay [1] was 0.45 °C and 1.08 °C and 2.55 °C; in assay [2], 0.38 °C and 0.74 °C and 0.49 °C; in assay [3], 1.03 °C and 1.35 °C and 2.12 °C; in assay [4], 0.35 °C and -0.21 °C and 1.09 °C; in assay [5], 0.45 °C and 0.46 °C and 0.62 °C; in assay [6], 0.98 °C and 0.42 °C and 1.33 °C.

For `Cc1cc(OCCC(C)(C)O)cc(C)c1-c1ccc(F)c2c1CC[C@H]2Oc1ccc2c(c1)OC[C@H]2CC(=O)O`, the ΔTm in assay [1] is -2.63 °C; in assay [2], -3.73 °C; in assay [3], -1.62 °C; in assay [4] it was -4.17 °C; in assay [5], -8.53 °C; in assay [6], -3.22 °C.

Regarding `COc1ccc(S(=O)(=O)N2CCOCC2)cc1Nc1ccc2c(n1)N(C1CCOCC1)[C@H](C)C(=O)N2C`, the ΔTm was -0.18 °C in assay [1]; 0.41 °C in assay [2]; -0.08 °C in assay [3]; -0.48 °C in assay [4]; -0.88 °C in assay [5]; 0.03 °C in assay [6].

Turning to `Cc1cccc(CC(=O)N2CCc3c2ccc(-c2cn(C)c4ncnc(N)c24)c3F)n1`, the ΔTm was 2.48 °C in assay [1]; 0.14 °C in assay [2]; 0.49 °C in assay [3]; -0.92 °C in assay [4]; 0.15 °C in assay [5]; 0.37 °C in assay [6].

`CC(C)c1nc2c(c3c1[C@@H](c1ccc(C(F)(F)F)cc1)OC31CCOCC1)[C@@H](O)CC(C)(C)C2`: the shift in melting temperature (ΔTm) in assay [1] was -0.41 °C; in assay [2], 0.52 °C; in assay [3], 0.25 °C; in assay [4], -1.28 °C; in assay [5], -0.13 °C; in assay [6], -0.38 °C.

Regarding `N=C(N)Nc1cc(C2CCNCC2)cc(C(F)(F)F)c1`, the thermal shift (ΔTm) in assay [1] was 0.05 °C; in assay [2] it was 0.64 °C; in assay [3], 0.15 °C; in assay [4] it was -0.15 °C; in assay [5] it was 0.15 °C; in assay [6], -0.12 °C.

As for `COc1cc(-c2cn(C)c(=O)c3cnccc23)cc(OC)c1CN(C)C`, the ΔTm in assay [1] came out at 0.24 °C; in assay [2], 0.43 °C; in assay [3], 0.32 °C; in assay [4], 0.06 °C; in assay [5], 0.23 °C; in assay [6], 0.56 °C.

As to `N#CN1CC[C@H](C(=O)Nc2nc3c(s2)CN(C(=O)CN=[N+]=[N-])CC3)C1`, the ΔTm was 0.16 °C in assay [1]; 0.34 °C in assay [2]; 0.24 °C in assay [3]; -0.2 °C in assay [4]; 0.64 °C in assay [5]; -0.99 °C in assay [6].

These data come from ChEMBL document CHEMBL5308504, “Tm Shift (DSF) assay results for EUbOPEN Chemogenomics Library” (2023).
